# In PubChem BioAssay AID652067 (The Scripps Research Institute Molecular Screening Center, 2013):
# Out of some 370,000 compounds screened, about 5,400 (1.5%) were called active. What follows is part of a selection rich in actives, with near analogues and random picks from the rest. Values without a mark were called inactive.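 How the source made its calls: active means activation above the mean of all tested compounds plus 3 SD (cut at about 5.5% in these data); inactive means the rest.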
# Tested on: DAF-12 nuclear receptor (Haemonchus contortus)
# Assay: hcDAF-12 driven luciferase reporter activation – cell-based, luminescence, HEK293, lit1-tk-luc reporter, primary screen (AID 652067);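 further: 100% = response to 3 µM Δ7-dafachronic acid high control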
# Details: HEK293 hcDAF-12 lit1-tk-luc reporter, at 6.8 µM, stronger effect = higher value, 0% DMSO, 100% Δ7-dafachronic acid
row,SMILES,activation
1,COc1ccc(CNS(=O)(=O)c2cc(Br)ccc2Br)cc1,-0.97%
2,Cc1cccc(/C(N)=N/OC(=O)c2ccccc2Cl)c1,10.8% (active)
3,O=S(=O)(c1ccc2c(c1)OCCCO2)N1CCN(S(=O)(=O)c2c(F)cccc2F)CC1,-1.98%
4,Cc1nc2ccccc2nc(C)c1=NOCc1ccc(Cl)cc1Cl,6.04% (active)
5,Cc1cc2ncn(CCCCOc3ccccc3)c2cc1C,-1.91%
6,Cn1c(SCC(=O)NC2CCCCC2)nnc1-c1cc2ccccc2o1,-0.36%
7,Cc1cc(C)cc(NC(=O)N2CCC(N(C)CCC(C)C)CC2)c1,-0.86%
8,CCOC(=O)[C@@]12CCC3=C1N(CCC3)C(=O)[C@H](CC(=O)N1CCN(C(=O)c3ccco3)CC1)C2,0.92%
9,COC(=O)C1=C(C)N(Cc2ccccc2C(F)(F)F)C(=NCc2ccc(OC)cc2)NC1c1cccc(C(F)(F)F)c1 (stereo unspecified),0.01%
10,CCc1cc2c(=O)c(-c3nc4ccccc4n3C)c(CCCC(=O)O)oc2cc1OC(=O)C(C)(C)C,-0.74%
11,O=C(N[C@H](Cc1ccccc1)C(=O)N1CCCN(Cc2cccs2)CC1)[C@H]1O[C@@H](n2ccc(=O)[nH]c2=O)[C@H](O)[C@@H]1O,-1.83%
12,COc1cccc(CC(=O)N2CCN(C(=O)C(=O)c3cccc(C(F)(F)F)c3)CC2)c1,1.16%
13,COc1ccc(C2=NN(C(=O)c3ccccc3C(=O)O)C(c3ccccc3O)C2)cc1 (stereo unspecified),12.9% (active)
14,O=C(Nc1c(Cl)c(C2CC2)nn1-c1ccccc1)C(Cl)(Cl)Cl,-0.16%
15,Cc1ccc(OCc2nnc(SC3CCc4ccccc4C3=O)n2C)cc1 (stereo unspecified),1.15%
16,O=C(CN1C(=O)c2ccccc2S1(=O)=O)N1CCc2ccccc21,-5.07%
17,C=C(C)C#CC(Cc1ccccc1)NCC1CC1 (stereo unspecified),-1.73%
18,CCOc1ccc(OCc2ccc(C(=O)Nc3cccc(C)n3)o2)cc1,-1.6%
19,COC(=O)[C@]12C[C@H](CC(=O)NCc3ccccc3)C(=O)N(Cc3ccccc3)C1=C[C@H](COCc1ccccc1)O[C@@H]2C,-1.28%
20,Cn1nc(-c2ccccc2)c(CSc2cccc(Cl)c2)c1Cl,-1.8%
21,COc1ccc(N2CCN(C(=O)CCc3nc(-c4ccc(C)cc4)no3)CC2)cc1,-1.97%
22,COc1ccc(-c2cn3ccsc3n2)cc1,6.33% (active)
23,COC(=O)[C@]1(C#N)CC(=O)N(CC2CCCCC2)[C@@H]1c1ccccc1,0.64%
24,c1ccc(C2=Nc3cccc4cccc(c34)N2)cc1,6.59% (active)
25,O=C(NCCc1csc(-c2ccccc2)n1)c1ccccc1F,-1.62%
26,Cc1ccccc1Nc1nc(N)nc(COC(=O)CCC(=O)c2ccc(F)cc2)n1,-0.96%
